BoNT A protease – inhibitors of Botulinum neurotoxin A light chain protease | 360,000 tested, 0.17% active | inhibition, % at 10 µM | multiplex microsphere protease substrate cleavage, flow cytometry; further: plate controls were buffer without enzyme for full effect and enzyme alone for no effect
SSB-PriA inh – K. pneumoniae PriA-SSBct interaction inhibition | inhibition, % at 33 µM | AlphaScreen SSBct-PriA binding, biotinylated peptide | 430,000 tested, 0.6% active; in the data active means inhibition mostly above about 37%, no sharp cut-off; inactive means mostly below about 20%;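 further: plate controls were negative control peptide for no effect and reference peptide for full effect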
Anthrax LF prot – anthrax lethal factor protease inhibition; multiplex microsphere protease cleavage assay, LF; inhibition, % at 10 µM; 360,000 tested, 0.12% active; further: plate controls were buffer without enzyme for full effect and enzyme alone for no effect
Target sequence (P15917 whole entry, looked up): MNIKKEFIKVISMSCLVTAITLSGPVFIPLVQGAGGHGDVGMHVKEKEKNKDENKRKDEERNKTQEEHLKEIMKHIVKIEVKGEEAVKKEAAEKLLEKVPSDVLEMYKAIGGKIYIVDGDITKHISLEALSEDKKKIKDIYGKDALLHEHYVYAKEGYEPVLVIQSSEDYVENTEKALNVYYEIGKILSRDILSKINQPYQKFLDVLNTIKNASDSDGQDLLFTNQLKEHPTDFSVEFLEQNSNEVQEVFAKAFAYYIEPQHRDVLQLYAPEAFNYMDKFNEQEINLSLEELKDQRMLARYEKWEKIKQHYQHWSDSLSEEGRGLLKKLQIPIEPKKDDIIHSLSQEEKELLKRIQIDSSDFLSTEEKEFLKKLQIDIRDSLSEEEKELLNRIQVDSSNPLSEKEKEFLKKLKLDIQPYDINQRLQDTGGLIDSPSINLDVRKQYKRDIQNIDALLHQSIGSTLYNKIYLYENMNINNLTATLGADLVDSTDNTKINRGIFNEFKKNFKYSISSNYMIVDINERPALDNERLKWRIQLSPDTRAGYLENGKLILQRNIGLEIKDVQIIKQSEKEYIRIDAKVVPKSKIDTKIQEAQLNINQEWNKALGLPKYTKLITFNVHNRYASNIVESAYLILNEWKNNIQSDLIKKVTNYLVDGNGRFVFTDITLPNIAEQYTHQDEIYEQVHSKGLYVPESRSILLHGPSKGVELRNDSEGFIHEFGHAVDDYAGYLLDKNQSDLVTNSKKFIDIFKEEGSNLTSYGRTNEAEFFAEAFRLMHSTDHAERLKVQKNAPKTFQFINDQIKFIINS
Autofluor counter – counter-screen for toxin protease inhibitors: compound fluorescence; compound autofluorescence counterscreen, microsphere flow cytometry; active compounds read high; fluorescence intensity (test concentration not listed); 360,000 tested, 3.1% active; in the data active means fluorescence intensity above about 16000; inconclusive means no clear call, values can overlap the other calls
BoNT-F LC inh – blocks Botulinum neurotoxin F light chain protease | Multiplex microsphere protease cleavage assay, flow cytometry | inhibition, % at 10 µM | 360,000 tested, 0.22% active | AID 588497; in the data active means inhibition above about 35%, passing the limit was not always enough; inconclusive means no clear call, values can overlap the other calls; further: plate controls were buffer without enzyme for full effect and enzyme alone for no effect
Starred values were filed as active, the others as inactive; ? = inconclusive; / = no result given. Compounds with a hit are over-represented: about 3.1% of the library has one in this group of screens. Unless noted, no stated cut-off is given here; in the data, active means inhibition above about 30%; inconclusive means no clear call, values can overlap the other calls; inactive means below that.

SMILES | BoNT A protease | SSB-PriA inh | Anthrax LF prot | Autofluor counter | BoNT-F LC inh
C=CCc1cccc(CNc2c(C)n(C)n(-c3ccccc3)c2=O)c1O | 0.1 | 6.2 | -2.9 | 16249* | -2.7
COc1ccccc1C(=O)NCc1nc(C)cc(N2CCCCC2)n1 | / | -18.0 | / | / | /
Cc1sc(NC(=O)c2ccco2)c(CN2CCN(c3ccccn3)CC2)c1C | -0.4 | 7.2 | -2.5 | 23314* | -2.4
Cc1cnc(C(=O)N2CCc3nc4ccc(F)cn4c(=O)c3C2)cn1 | / | -6.0 | / | / | /
CC(C)(C)c1ccc(OCCCNC2CCCC2)cc1 | -0.3 | -2.2 | -6.7 | 4768 | -14.3
O=C(Cc1c(F)cccc1Cl)N1CCC(n2ccnn2)C1 (configuration not stated) | / | 2.0 | / | / | /
CC(C(=O)c1ccc(Br)cc1)[n+]1cccc2ccccc21 (configuration not stated) | -4.5 | -9.3 | -7.7 | 16961* | ?
O=C(O)c1ccc(F)c(S(=O)(=O)Nc2ccccc2Cl)c1 | -0.1 | -13.8 | -0.5 | 23288* | 0.1
FC(F)(F)c1cccc(Cn2nnnc2-c2cccc(C(F)(F)F)c2)c1 | ? | -35.6 | -0.2 | 24655* | -8.4
COc1nc(C)ccc1-c1noc(-c2ccco2)n1 | 0.4 | -10.2 | -6.4 | 20448* | -0.1
CC(C)C(=O)Nc1ccc(C(=O)NNC(=O)CCCOc2ccc(Cl)cc2Cl)cc1 | ? | -13.7 | -3.1 | 24267* | -3.0
COC(=O)c1sccc1NC(=O)c1cc(C)on1 | ? | 3.0 | -1.2 | 17750* | -9.1
Cc1ccc(N2C(N)=C(C#N)C(c3cccs3)C3=C2CC(C)(C)CC3=O)cc1 (configuration not stated) | ? | 12.5 | -1.8 | 23727* | -1.2
CCCNC(=O)CCC(=O)Nc1ncc(-c2ccc(C)cc2)n1C | ? | 0.7 | 1.7 | 22139* | -4.3
C=CCOc1c(CNc2ccc(C(=O)O)cc2)cccc1OC | 0.4 | -3.4 | -2.3 | 2150 | -2.9
CC[N+](CC)(CC)CCC(O)(c1ccccc1)C1CCCCC1 (configuration not stated) | 0.7 | -7.4 | 3.3 | 5473 | -3.0
COc1cc(CNCC(C)C)c(Br)cc1OCC(=O)NCc1ccccc1 | -0.5 | 7.7 | -4.9 | 16297* | -7.8
O=C(NCc1cccs1)N1CCC(Oc2ncccc2Cl)CC1 | / | 2.0 | / | / | /
CCc1nc(N)c(C#N)c(-c2cccnc2)c1C | 7.2 | -17.4 | -10.6 | 17121* | 11.1
CNC(=O)COc1ccccc1C(=O)Nc1ccc2c(c1)oc1ccccc12 | -0.9 | -7.7 | -0.8 | 16632* | -5.0
COC(=O)c1ccc(Cl)cc1NC(=O)c1ccc2c(c1)OCCCO2 | / | -10.0 | / | / | /
Cc1c(-c2cccs2)[n+](=O)c2c(n1[O-])CCCC2 | 4.5 | 0.2 | -21.8 | 20042* | 10.8
COC(=O)C1CCN(C(=O)c2ccccc2NC(C)=O)CC1 | 0.1 | 1.2 | -5.0 | 8333 | 3.5
CC1(C)CC(CC(=O)Nc2ccccn2)C(=O)O1 (configuration not stated) | -0.8 | -2.6 | 0.4 | 23618* | -0.6
CCOC(=O)c1cccnc1SCC(=O)Nc1ccc(C)cc1 | 0.1 | -1.6 | 0.3 | 3938 | -4.7
SMILES | BoNT A protease | SSB-PriA inh | Anthrax LF prot | Autofluor counter | BoNT-F LC inh
Cc1ccc(NC(=O)C(=O)NCCN2CCOC(c3ccccc3)C2)cc1F (configuration not stated) | / | -2.0 | / | / | /
O=C(CN1C(=O)/C(=C\c2cccs2)SC1=S)NNC(=O)c1ccccc1O | / | 4.0 | / | / | /
CSc1ccc(-c2noc(Cc3nnc(-c4ccc(C)c(C)c4)o3)n2)cc1 | / | -14.0 | / | / | /
Cn1c(-c2cccc(Br)c2)cnc1NCc1cccnc1 | -2.1 | -2.8 | -2.1 | 23394* | -3.6
Cc1cc(NC(=O)c2ccc(N(C)C)cc2)n(-c2nc3c(F)cccc3s2)n1 | / | -1.0 | / | / | /
Cc1cc(C)cc(C(=O)Oc2coc(CSc3nnc(NC(=O)C4CC4)s3)cc2=O)c1 | 38.2* | 1.5 | -0.6 | 2288 | 5.2
O=S(=O)(c1ccc(Cl)c2ccccc12)N1CCOCC1 | / | -19.0 | / | / | /
C=CCn1c(SCC(=O)Nc2ccc(Br)cc2)nc(O)cc1=O | 0.1 | / | -3.7 | 3765 | 2.5
COc1cc(NC(=O)c2ccco2)c(C(=O)O)cc1OC | -2.2 | -4.6 | -2.8 | 23681* | -2.1
Cc1ccc(-c2nc(C)c(CCNS(=O)(=O)c3ccc(Cl)s3)s2)cc1 | / | 3.0 | / | / | /
O=C(CSc1ccc(-c2ccccn2)nn1)Nc1ccc(Cl)cc1 | / | 30.6 | / | / | /
Cc1ccccc1C(=O)Nc1nc(-c2cc(Cl)ccc2Cl)cs1 | / | -7.0 | / | / | /
O=C(Nc1ccccc1Cl)c1ccccc1Oc1ccc(C(F)(F)F)cc1[N+](=O)[O-] | 1.8 | 46.6* | 1.6 | 4868 | -0.1
Cc1ccc(-c2nc3ccccn3c2NCc2ccc3c(c2)OCO3)cc1 | -3.6 | 45.0* | -14.4 | 4303 | -32.6
COc1cc(NC(=O)C2CCCO2)c(C(=O)O)cc1OC (configuration not stated) | -0.9 | -22.7 | 2.3 | 21130* | -5.0
CS(=O)(=O)Nc1ccc(C(=O)N2CCCCC2)cc1 | 0.4 | -3.6 | -0.8 | 6656 | -3.9
COc1ccc(CN2CC(C(=O)NCc3ccccn3)CC2=O)cc1 (configuration not stated) | -1.4 | -3.0 | -0.5 | 2841 | -6.3
CCOC(=O)Cn1c(S(=O)(=O)Cc2ccc(F)cc2)nc(-c2ccccc2)c1-c1ccccc1 | ? | -2.4 | -1.4 | 16161* | 0.2
Oc1cccc2c(NC(=S)Nc3ccc(SC(F)F)cc3)cccc12 | -0.4 | 47.8* | -2.3 | 2054 | -4.6
FC(F)(F)c1cccc(Cn2nnnc2-c2cc(Cl)cc(Cl)c2)c1 | ? | -70.7 | -1.5 | 16997* | -3.4
COc1ccc(C(=O)NCC23C=CC(O2)C2C(=O)N(Cc4ccccc4)C(=O)C23)cc1 (configuration not stated) | ? | -10.3 | 1.9 | 19591* | 0.4
COc1cccc(NC(=O)CSc2ccc(-c3ccccn3)nn2)c1 | / | 76.1* | / | / | /
O=C(CCC(=O)OCc1ccc(C(=O)Oc2ccc(Cl)cc2)cc1)Nc1ccccc1 | 0.2 | -0.4 | -2.0 | 2169 | -11.8
Cc1cc(C(=O)Nc2nc(-c3ccccn3)cs2)c(C)o1 | / | 82.4* | / | / | /
COc1ncccc1C(=O)N1CCN(c2ccccc2F)CC1 | / | -6.0 | / | / | /
SMILES | BoNT A protease | SSB-PriA inh | Anthrax LF prot | Autofluor counter | BoNT-F LC inh
CCSc1nc2ccccc2n1C(=O)c1ccc(S(=O)(=O)N2CCCCC2)cc1 | -3.0 | -9.2 | -1.9 | 20953* | -3.9
CCC(CC)C(=O)c1c[nH]c(C(=O)NCCCN2CCOCC2)c1 | ? | 5.3 | -1.9 | 23037* | -2.3
CC(C)(C)OC(=O)N1CCC(C(=O)N2CCC[C@H]2C(=O)O)CC1 | 2.9 | -8.9 | 0.1 | 20337* | 5.8
O=C(Cc1ccccc1)NCC(=O)N1CCCCCC1 | 1.9 | -2.8 | 1.9 | 22214* | 2.7
COC(=O)/C(=C/c1c[nH]c2ccccc12)NC(C)=O | -0.2 | -1.3 | 0.0 | 2138 | 0.2
O=C(Cn1cc(-c2nc(-c3ccsc3)no2)ccc1=O)c1cccc(Cl)c1 | / | -19.0 | / | / | /
O=C(O)c1ccc2c3c(cccc13)C(=O)N(c1ccc(N=Nc3ccccc3)cc1)C2=O | / | 5.0 | / | / | /
Cc1ccc(P(=O)(CO)c2ccc(C)cc2)cc1 | -0.7 | -2.3 | -0.9 | 16417* | -2.7
O=C(CNC(=O)c1ccccc1F)OC(C(=O)Nc1cc(C(F)(F)F)ccc1Cl)c1ccccc1 (configuration not stated) | 2.1 | -34.6 | -0.3 | 22099* | 3.5

Source: PubChem (several laboratories)
